In PubChem BioAssay AID2576 (National Center for Advancing Translational Sciences (NCATS), 2010):
Where “and” joins values, the source holds several entries; their conditions need not be identical. Equal entries are not always repeated. Inconclusive results are not listed. A structure can be active in one record and inactive in another. Calls of active or inactive are those of the source. Calls follow the shape of the dose curve; as a rule, active = well fitted activation curve with a large enough effect; inconclusive = small, poorly fitted or top-dose-only effect, or effect the other way; inactive = flat fitted curve, though single readings scatter.

target: Pyruvate kinase PKM (Homo sapiens) (UniProt P14618); assay: Secondary LDH Assay for Activators of Human Pyruvate Kinase M2 isoform: for Probe SAR; conditions: purified hPK-M2, LDH-coupled NADH fluorescence kinetic; series mostly up to 58.4 µM; activation: at the top concentration
Sequence (P14618 whole entry, looked up, canonical isoform): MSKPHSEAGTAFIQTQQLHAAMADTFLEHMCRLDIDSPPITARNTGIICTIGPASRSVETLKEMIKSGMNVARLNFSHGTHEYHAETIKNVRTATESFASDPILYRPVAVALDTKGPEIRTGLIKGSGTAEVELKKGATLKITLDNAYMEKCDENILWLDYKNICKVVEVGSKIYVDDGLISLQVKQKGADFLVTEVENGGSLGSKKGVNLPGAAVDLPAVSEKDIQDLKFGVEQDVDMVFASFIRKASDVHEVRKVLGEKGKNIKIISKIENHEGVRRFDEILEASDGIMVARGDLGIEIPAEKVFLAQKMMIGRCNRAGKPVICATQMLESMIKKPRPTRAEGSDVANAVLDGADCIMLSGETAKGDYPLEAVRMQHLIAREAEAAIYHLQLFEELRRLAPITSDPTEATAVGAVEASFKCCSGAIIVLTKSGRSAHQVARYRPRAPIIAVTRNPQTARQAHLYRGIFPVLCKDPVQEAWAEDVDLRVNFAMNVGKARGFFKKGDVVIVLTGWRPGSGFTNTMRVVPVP
Source text: NIH Chemical Genomics Center [NCGC] Matthew G. Vander Heiden, M.D., Ph.D. [Harvard Medical School, 77 Avenue Louis Pasteur, Boston, MA 02115] NCGC Assay Overview: Human pyruvate kinase muscle 2 (hPK-M2)enzyme was supplied as a highly purified (>95% pure) preparation from Harvard Medical School and a secondary assay was used to evaluate compounds. This assay couples the formation of pyruvate from hPK-M2 using lactate dehydrogenase (LDH) and NADH. The depletion of NADH is followed in a fluorescent-based kinetic assay that follows the formation of pyruvate to lactate, as catalyzed LDH (described by Hannaert et al., 2002)1 Pyruvate kinase substrates, PEP and ADP, were present in the assay at 0.1 mM and 4 mM respectively. In this kinetic assay initial rates were determined by following the fluorescence of NADH depletion.
NCGC Assay Protocol Summary: Three uL of substrate mix (final concentration, 50 mM Tris-Cl pH 8.0, 200 mM KCl, 15 mM MgCl2, 0.1 mM PEP, 4.0 mM ADP, and 0.2 mM NADH) was dispensed into black-solid 1536 well plates. 23 nL of compounds were delivered by a pin tool and 1 uL of enzyme mix (final concentrations, 10 nM hPK-M2 and 1 uM of LDH) was added. Plates were immediately placed in ViewLux (Perkin Elmer) and NADH fluorescence was determined at 30 second exposure intervals for between 3 and 6 minutes. Data were normalized to the uninhibited and EC100 activation using known activators such as fructose-bis-phosphate.

| Structure (SMILES) | activation | Potency |
| --- | --- | --- |
| Cc1ccc2nc(-c3ccc(C)o3)c(NC3CCCC3)n2c1 | -15.3% (inactive) | – |
| Cc1cccc(NS(=O)(=O)c2ccc3c(c2)CCC(=O)N3)c1 | – | 1830 nM (active) |
| Cc1ccc(NS(=O)(=O)c2ccc3c(c2)CCCC(=O)N3)cc1C | 25.4% (inactive) | – |
| O=C1CCc2cc(S(=O)(=O)Nc3cccnc3)ccc2N1 | -4.47% (inactive) | – |
| O=C1c2ccccc2C(=O)N1c1cccc2ncccc12 | 3.02% (inactive) | – |
| CSc1cc2c(s1)c1cnn(Cc3cccc(O)c3)c(=O)c1n2C | – | 206 nM (active) |
| O=C1CCc2cc(S(=O)(=O)NCc3ccccc3)ccc2N1 | 23.2% (inactive) | – |
| Cc1cccc(OC2=NS(=O)(=O)c3ccccc32)c1 | 2.22% (inactive) | – |
| Cc1ccccc1OC1=NS(=O)(=O)c2ccccc21 | 1.19% (inactive) | – |
| CC(=O)Nc1ccc(S(=O)(=O)Nc2ccc(C)c(C)c2)cc1 | 5.65% (inactive) | – |
| O=C1CCc2cc(S(=O)(=O)Nc3ccncc3)ccc2N1 | 14.4% (inactive) | – |
| COc1cc(F)c(S(=O)(=O)N2CCCN(S(=O)(=O)c3cccc(N)c3)CC2)c(F)c1 | – | 1830 nM (active) |
| CNc1cccc(S(=O)(=O)N2CCN(S(=O)(=O)c3ccc4c(c3)OCCO4)CC2)c1 | 11% (inactive) | – |
| Cc1ccc(NS(=O)(=O)c2ccc(Cl)cc2)cc1C | 20% (inactive) | – |
| Cc1ccc(NS(=O)(=O)c2cccc(C(=O)O)c2)cc1C | 14.2% (inactive) | – |
| Cc1ccc(NS(=O)(=O)c2ccc3c(c2)CCC(=O)N3)cc1 | – | 5170 nM (active) |
| Cc1cc2c(s1)c1cnn(Cc3c(Cl)ccc(C)c3F)c(=O)c1n2C | – | 562 nM (active) |
| O=C1CCc2cc(S(=O)(=O)Nc3cccc(-c4ccccc4)c3)ccc2N1 | 15.2% (inactive) | – |
| O=C1CCc2cc(S(=O)(=O)Nc3ccccn3)ccc2N1 | -3.58% (inactive) | – |

| Structure (SMILES) | activation | Potency |
| --- | --- | --- |
| O=C1c2ccccc2C(=O)N1C1CCCCC1 | 3.59% (inactive) | – |
| O=C1c2ccccc2C(=O)N1c1ccccn1 | -0.663% (inactive) | – |
| O=C1c2ccccc2C(=O)N1c1cccc(O)c1 | -6.18% (inactive) | – |
| Cc1ccc(N2C(=O)c3ccccc3C2=O)c(C)c1 | 1.44% (inactive) | – |
| Cc1ccc(NS(=O)(=O)c2ccc(F)cc2)cc1C | 14.6% (inactive) | – |
| Cc1ccc(NS(=O)(=O)c2ccc(-c3ccccc3)cc2)cc1C | 10.9% (inactive) | – |
| Cc1ccc(NS(=O)(=O)c2ccc3c(c2)N(C)C(=O)CO3)cc1C | – | 1460 nM (active) |
| Cc1ccc(NS(=O)(=O)c2cc3c(cc2-c2ccccc2)NC(=O)CO3)cc1C | 5.95% (inactive) | – |
| COc1cccc(N2C(=O)c3ccccc3C2=O)c1 | 17.9% (inactive) | – |
| CN(C)c1cccc(S(=O)(=O)N2CCN(S(=O)(=O)c3ccc4c(c3)OCCO4)CC2)c1 | 2.94% (inactive) | – |
| Cc1ccc(NS(=O)(=O)c2cc3c(cc2/C=C/c2ccccc2)NC(=O)CO3)cc1C | -4.81% (inactive) | – |
| O=C1c2ccccc2C(=O)N1c1ccncc1 | 11.9% (inactive) | – |
| Cc1ccc(N(C)S(=O)(=O)c2ccc3c(c2)CCC(=O)N3)cc1C | 0.911% (inactive) | – |
| Cc1ccc(NS(=O)(=O)c2cc3c(cc2N(C)C)CCC(=O)N3)cc1C | – | 1460 nM (active) |
| COc1ccc(OC2=NS(=O)(=O)c3ccccc32)cc1 | 1.11% (inactive) | – |
| O=S(=O)(c1ccc2c(c1)OCCO2)N1CCN(S(=O)(=O)c2c(F)cccc2F)CC1 | – | 5800 nM (active) |
| Cc1ccn2c(NC3CCCCC3)c(-c3ccc(C)o3)nc2c1 | -14.6% (inactive) | – |
| Cc1cc2c(s1)c1cnn(Cc3ccccc3F)c(=O)c1n2C | – | inactive and 291 nM (active) |
| COc1cccc(Cn2ncc3c4sc(SC)cc4n(C)c3c2=O)c1 | – | 206 nM (active) |
